The text below walks through data of PubChem BioAssay (Tox21).

Structures are written as SMILES. Calls of active or inactive are those of the source. Where a call stands in place of a potency, no number is given. The call rests on the fitted dose curve.

Chain of Acetylcholinesterase (Homo sapiens) (P22303 whole entry, looked up): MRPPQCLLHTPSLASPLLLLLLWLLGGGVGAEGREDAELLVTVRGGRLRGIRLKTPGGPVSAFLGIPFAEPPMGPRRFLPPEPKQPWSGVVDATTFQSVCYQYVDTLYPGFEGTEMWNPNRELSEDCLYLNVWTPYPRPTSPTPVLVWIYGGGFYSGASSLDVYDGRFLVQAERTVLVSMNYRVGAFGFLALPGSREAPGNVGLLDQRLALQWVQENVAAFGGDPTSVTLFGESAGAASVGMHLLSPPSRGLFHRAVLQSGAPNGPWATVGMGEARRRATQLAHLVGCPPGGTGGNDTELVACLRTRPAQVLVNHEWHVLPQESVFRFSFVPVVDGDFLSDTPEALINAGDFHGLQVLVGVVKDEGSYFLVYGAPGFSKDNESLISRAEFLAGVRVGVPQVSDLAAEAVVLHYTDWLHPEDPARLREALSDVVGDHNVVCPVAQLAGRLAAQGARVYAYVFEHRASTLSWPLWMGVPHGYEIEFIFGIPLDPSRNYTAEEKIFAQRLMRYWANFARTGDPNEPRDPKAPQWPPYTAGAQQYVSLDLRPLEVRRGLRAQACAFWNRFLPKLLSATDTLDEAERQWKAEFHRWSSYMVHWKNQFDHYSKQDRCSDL

For this test, the target named is Acetylcholinesterase (Homo sapiens) (UniProt P22303). The test can be described thus: Acetylcholinesterase (AChE) small molecule antagonists: enzyme-based qHTS assay (AID 1347397). Further: nearly all actives have a fitted effect of over 55% in size. Particulars: Potency: AChE enzyme activity inhibition; outcome: AChE enzyme activity inhibition; series mostly up to 115 µM. The procedure, abridged:
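Enzyme inhibition was scored from DTNB-detected thiocholine formed by recombinant human AChE acting on acetylthiocholine. The 30 min compound preincubation and 10 min substrate reaction were both run at room temperature, with DMSO as vehicle control.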
A general note: qHTS replaces the single test concentration by a dilution series.
Regarding `O=C(O)Cn1c(=O)n(Cc2ccc(Br)cc2F)c(=O)c2ccc(Cl)cc21`, the Potency entry is “inactive”.
Take `O=C(COCCOCCOCC(=O)Nc1c(I)cc(I)c(C(=O)O)c1I)Nc1c(I)cc(I)c(C(=O)O)c1I`: the Potency entry was “inactive”.
For `COc1cc(C=O)ccc1OC(=O)C(C)C`, the Potency entry was “inactive”.
The same measure, in the same setting: the entry for `C#CC(C)(CC)OC(=O)c1ccccc1C(=O)O` (stereo not given) is “inactive”.
For `CC(C)(C)C(=O)NCCCC(=O)O`, the Potency entry is “inactive”.
Same read-out and setting: the entry for `O=C(O)CCSCCC(=O)O` is “inactive”; for `CC1(C)[C@@H]2CC[C@@]1(C)[C@H](O)C2` it is “inactive”.
As to `CCN1C(=O)c2ccccc2C1Nc1ccc(OCCN2CCCCC2)cc1` (stereo not given), the Potency entry is “inactive”.
As for `Cc1ccc(Nc2c(F)cccc2Cl)c(CC(=O)O)c1`, the Potency result is “inactive”.
Regarding `CC(C)(C(=O)c1cccnc1)c1cccnc1`, the Potency result is “inactive”.
The same measure, in the same setting: the entry for `C#Cc1ccc(-c2ccccc2F)cc1` is “inactive”; for `Nc1ccc(S(=O)(=O)c2ccc(N)cc2)cc1` it is “inactive”.
Still for that read-out and setting: for `COc1cc(C(=O)N2CCCCCCC2)cc(OC)c1OC` the value was “inactive”; for `Nc1ccc(C(=O)O)cc1`, “inactive”.
With `CC(=O)OCC(COC(C)=O)OC(C)=O`, the Potency entry is “inactive”.
For the compound `CN1C[C@@H]2C[C@H]1CN2c1cc2c(cc1F)c(=O)c(C(=O)O)cn2C1CC1`, the activity change, negative = inhibition is -0.543% [at 23.6 µM] (inactive).
As for `CCCCCCC`, the Potency result was “inactive”.
Same read-out and setting: for `CC(=O)Nc1ccc(/C=N/NC(N)=S)cc1` the value was “inactive”.
As to `CC1(C)Oc2ccc(C#N)cc2[C@@H](N2CCCC2=O)[C@@H]1O`, the Potency entry is “inactive”.
Same read-out and setting: for `O=C(Cl)c1ccccc1[N+](=O)[O-]` the value was “inactive”; for `C=C(C)[C@H]1CC=C(C)C(=O)C1`, “inactive”; for `CC(C)CCCC(C)N` (stereo not given), “inactive”.
With `CCO[Si](CCC#N)(OCC)OCC`, the Potency entry was “inactive”.
On the same count and under the same terms, the entry for `O=C1CCCC(=O)O1` is “inactive”; for `CC1(C)C(=O)NC(=O)N1CO` it is “inactive”.
Still for that read-out and setting: the entry for `CC(C)c1cccc(C(C)C)c1N1C(=O)c2ccc(O)cc2C1=O` is “inactive”.
Still for that read-out and setting: for `CC(=O)CCC(=O)O` the value was “inactive”.
Take `CCc1oc2ccccc2c1C(=O)c1cc(I)c(O)c(I)c1`: the Potency entry is “inactive”.
Take `O=C(O)c1cc(O)c2c(c1)C(=O)c1cccc(O)c1C2=O`: the Potency entry is “inactive”.
With `CC1(C)CC(=O)CC(C)(C)N1`, the Potency entry was “inactive”.
Regarding `CC(=O)CC/C=C(\C)CC/C=C(\C)CC/C=C(\C)CCC=C(C)C`, the Potency entry was “inactive”.
On the same count and under the same terms, for `CC(C)OC(=O)c1cc(C(=O)OC(C)C)cc([N+](=O)[O-])c1` the value was “inactive”; for `c1ccc2c(c1)CCc1ccccc1N2`, “inactive”; for `CC(=O)CC(C)(C)O`, “inactive”.
On the same count and under the same terms, the entry for `C/C=C/C=C/CO` is “inactive”.
Take `Cc1cc(O)c(C(C)C)cc1Cl`: the Potency entry is “inactive”.
Consider `O=C=Nc1cccc(C(F)(F)F)c1`, for which the Potency entry was “inactive”.
With `O=c1cc(-c2ccccc2)oc2cc(O)cc(O)c12`, the Potency result was “inactive”.
On the same count and under the same terms, for `CC1=Nc2ccc3ccccc3c2C1(C)C` the value was “inactive”; for `CC(=O)[C@@]1(O)CC[C@H]2[C@@H]3C[C@H](C)C4=CC(=O)C=C[C@]4(C)[C@@]3(F)[C@@H](O)C[C@@]21C`, “inactive”.
